Assay [1] concerns the target Glutathione peroxidase 1 (Homo sapiens) (UniProt P07203). The assay is described as follows: Primary qHTS Assay for Inhibitors of Recombinant Selenoprotein Glutathione Peroxidase 1 (GPX1) (AID 1845191). Also: nearly all actives have a fitted effect of over 65% in size. The settings on record: recombinant GPX1, GR-coupled NADPH fluorescence, 15 min; series mostly up to 27.7 µM. The gist of the method: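 GR-coupled readout: NADPH consumption tracked by fluorescence, ex 340/em 450 nm, at t=0 and after 15 min at RT. Final mix 10 nM GPX1, 1 mM GSH, 0.5 mM CHP, 0.5 mM NADPH, 100 nM GR, 0.01% BSA, following 30 min enzyme–compound preincubation.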

Assay [2] addresses Phospholipid hydroperoxide glutathione peroxidase GPX4 (Homo sapiens) (UniProt P36969). Nature of the assay: Primary qHTS Assay for Inhibitors of Recombinant Selenoprotein Glutathione Peroxidase 4 (GPX4) (AID 1845192). Also: nearly all actives have a fitted effect of over 65% in size. The settings on record: recombinant GPX4, GR-coupled NADPH fluorescence, 15 min; series mostly up to 27.8 µM. A digest of the protocol: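 Steps: GPX4 plus compound, 30 min RT; add GR/GSH/NADPH master mix; start with cumene hydroperoxide; read 340/450 nm fluorescence at 0 and 15 min. Finals were 200 nM GPX4, 1 mM GSH, 0.5 mM CHP, 0.5 mM NADPH, 100 nM GR.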
(In general: qHTS replaces the single test concentration by a dilution series.)

Assay [3] in a line: Primary fluorescence-based thiol-reactive (MSTI) qHTS assay for identification of artifact compounds. (AID 1845221). Also: nearly all actives have a fitted effect of over 65% in size. Also: potency is read from the fitted curve at half-maximal effect. The settings on record: MSTI thiol-reactivity probe, 1 h; series mostly up to 53.8 µM. The gist of the method:
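In PBS pH 7.4 with 2% DMSO, each compound met 4 uM MSTI for one hour at ambient temperature, shielded from light, before fluorescence detection.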

For assay [4], the target named is Luciferin 4-monooxygenase (Photinus pyralis) (UniProt P08659). Nature of the assay: Primary firefly luciferase (FLuc) qHTS assay for identification of artifact compounds. (AID 1845220). Also: nearly all actives have a fitted effect of over 60% in size. The settings on record: purified firefly luciferase, luminescence, 5 min; series mostly up to 54.1 µM. The gist of the method:
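D-luciferin and ATP (10 uM each, final) in Tris acetate buffer pH 7.6 were incubated with compounds for 15 min at room temperature. The reaction was started with 10 nM Photinus pyralis luciferase and luminescence read after 5 min. Percent inhibition was fitted to a 4-parameter Hill equation.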

Results filed as inconclusive are left out. Calls of active or inactive are those of the source. Calls follow the shape of the dose curve; as a rule, active = well fitted curve in the direction sought with a large enough effect; inconclusive = small, poorly fitted or top-dose-only effect, or another doubt; inactive = no such curve, though single readings can be large; an effect the other way counts as inactive or inconclusive.

Chain of Phospholipid hydroperoxide glutathione peroxidase GPX4 (Homo sapiens) (P36969 whole entry, looked up): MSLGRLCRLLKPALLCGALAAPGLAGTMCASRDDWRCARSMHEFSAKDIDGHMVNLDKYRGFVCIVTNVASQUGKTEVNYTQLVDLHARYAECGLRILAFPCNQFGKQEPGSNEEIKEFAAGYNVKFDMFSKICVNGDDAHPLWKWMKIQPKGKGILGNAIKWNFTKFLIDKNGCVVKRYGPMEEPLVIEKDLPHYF
Chain of Glutathione peroxidase 1 (Homo sapiens) (P07203 whole entry, looked up): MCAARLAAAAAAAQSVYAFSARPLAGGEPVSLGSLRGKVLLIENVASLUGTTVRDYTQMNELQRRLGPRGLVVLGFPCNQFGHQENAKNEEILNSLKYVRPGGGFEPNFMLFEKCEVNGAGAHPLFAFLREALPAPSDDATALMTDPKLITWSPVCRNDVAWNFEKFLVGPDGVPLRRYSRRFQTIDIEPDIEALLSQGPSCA

On to `COc1c(-c2ccc(O)cc2)cc(OC)c2c1oc1cc(O)c(OC3OC(CO)C(O)C3O)cc12` (stereo not given), for which the Potency entry in assay [1] and in assay [2] was “inactive” each time. Also, the Potency in assay [3] was 4.62 µM (active).

Consider `CC(C)c1ccc2c(c1)CCC1[C@](C)(C(=O)O)CCC[C@]21C` (stereo not given in full), for which the Potency entry in assay [1], in assay [2] and in assay [3] was “inactive” throughout.

Turning to `CC(=O)O[C@H]1[C@H](OC(=O)C(C)C)[C@]2(C)OC3(CC[C@]2(C)[C@H]2CCC[C@]4(CO4)[C@]12C)COC(=O)C3` (stereo not given in full), the Potency entry in assay [1], in assay [2] and in assay [3] was “inactive” each time.

As to `C=C1[C@H]2CCC3[C@]4(C)CCC[C@@](C)(C(=O)O)C4CC[C@]3(C2)[C@H]1OC(C)=O` (stereo not given in full), the Potency entry in assay [1], in assay [2] and in assay [3] was “inactive” each time.

As for `CCC(C)C(C(=O)O)N1Cc2c(OCC=C(C)C)c(C)c(OC)c(C(=O)O)c2C1=O` (stereo not given), the Potency entry in assay [1], in assay [2] and in assay [3] was “inactive” throughout.

Regarding `CCC(C)/C=C(C)/C=C/C1=CC2=C(Cl)C(=O)C(C)(OC(C)=O)C(=O)C2=CN1CCCCC(N)C(=O)O` (stereo not given), the Potency entry in assay [1] and in assay [4] was “inactive” throughout.

As for `Cc1ccc2nc(NC(=O)CSc3nc4c(c(=O)n3-c3ccc(F)cc3)SCC4)sc2c1`, the Potency entry in assay [1], in assay [2] and in assay [3] was “inactive” in each case.

For the origin of these results see PubChem BioAssay (NCATS).
